Consider 16 compounds from PubChem BioAssay (EPA / NIEHS).

Molecules are shown by their SMILES. Inconclusive results are not listed. The source made the active and inactive calls. How the source made its calls, unless noted: active means hit-call score of the fitted dose curve at least 0.9, where 1 is the maximum; inactive means score below 0.9.

The target of assay [1] is Nucleoli Translocation, AR (gene 367) (UniProt P10275). Kind of assay: UPITT_HCI_U2OS_AR_TIF2_Nucleoli_Agonist: University of Pittsburgh U2OS Androgen Receptor-Transcriptional Intermediary Factor 2 (AR-TIF2) Agonism High Content Imaging Assay for Nucleoli Translocation (AID 2283998; active means hit-call score of the fitted dose curve at least 0.9, where 1 is the maximum). In outline: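 Nucleolar translocation of AR-RFP, with TIF2-GFP coexpressed in human osteosarcoma U2OS, imaged by high-content fluorescence. Compounds tested singly at 20 uM final, confirmed in triplicate, then titrated 0.195–50 uM final; gain-of-signal relative to DMSO.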
Sequence of Nucleoli Translocation, AR (gene 367) (P10275 whole entry, looked up): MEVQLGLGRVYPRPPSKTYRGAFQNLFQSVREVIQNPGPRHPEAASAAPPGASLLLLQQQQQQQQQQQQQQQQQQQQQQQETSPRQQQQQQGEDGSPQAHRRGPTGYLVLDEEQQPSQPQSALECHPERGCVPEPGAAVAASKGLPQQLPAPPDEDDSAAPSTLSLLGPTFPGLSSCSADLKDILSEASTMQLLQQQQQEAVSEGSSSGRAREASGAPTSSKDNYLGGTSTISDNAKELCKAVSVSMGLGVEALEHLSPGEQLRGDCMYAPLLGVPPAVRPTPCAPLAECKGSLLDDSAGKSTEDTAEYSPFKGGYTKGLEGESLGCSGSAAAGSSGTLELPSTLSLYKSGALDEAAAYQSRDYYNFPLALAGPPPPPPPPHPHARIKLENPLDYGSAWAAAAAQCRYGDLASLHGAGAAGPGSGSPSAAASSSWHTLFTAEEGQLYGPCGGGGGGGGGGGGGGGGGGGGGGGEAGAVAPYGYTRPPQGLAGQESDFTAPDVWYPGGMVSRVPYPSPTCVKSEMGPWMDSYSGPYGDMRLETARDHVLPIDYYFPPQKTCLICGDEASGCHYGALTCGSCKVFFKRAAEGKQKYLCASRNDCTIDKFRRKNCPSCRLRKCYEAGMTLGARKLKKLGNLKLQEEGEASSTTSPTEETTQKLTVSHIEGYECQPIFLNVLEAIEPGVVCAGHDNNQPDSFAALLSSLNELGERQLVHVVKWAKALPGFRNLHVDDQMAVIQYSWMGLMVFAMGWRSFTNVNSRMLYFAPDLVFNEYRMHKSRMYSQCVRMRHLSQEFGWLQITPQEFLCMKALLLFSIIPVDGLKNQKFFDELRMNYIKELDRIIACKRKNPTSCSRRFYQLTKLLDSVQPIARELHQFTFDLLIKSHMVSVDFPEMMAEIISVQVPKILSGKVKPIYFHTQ

The target of assay [2] is Ratio of Nucleoli Translocation and Cytoplasm, AR (gene 367) (UniProt P10275). The assay can be described thus: UPITT_HCI_U2OS_AR_TIF2_Nucleoli_Cytoplasm_Ratio_Agonist: University of Pittsburgh U2OS Androgen Receptor-Transcriptional Intermediary Factor 2 (AR-TIF2) Agonism High Content Imaging Assay for Ratio of Nucleoli Translocation and Cytoplasm (AID 2284000; active means hit-call score of the fitted dose curve at least 0.9, where 1 is the maximum;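 further: hits raise the red nucleolar to cytoplasm ratio above vehicle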). In outline:
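U2OS cells expressing RFP-tagged human AR and GFP-tagged TIF2 were imaged by high-content fluorescence microscopy. The endpoint is the ratio of nucleolar to cytoplasmic red fluorescence, fitted for gain of signal relative to DMSO. Concentration-response spanned 0.195 to 50 uM final (0.5% DMSO).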

The nature of assay [3]: CCTE_Simmons_MITO_basal_resp_rate: CCTE's HepG2 Seahorse XF Respirometric Screening Assay at Basal Respiratory State, Simmons Lab (AID 2284001). Particulars: actives raise or lower the signal. In outline: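 HepG2 cells were given test chemicals at 7 concentrations, 125 nM to 100 uM final, and oxygen consumption rate was read every 6 min (3 min mix, 3 min measure) over 72 min. Basal-phase OCR was fitted bidirectionally against DMSO.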

Assay [4] in a line: CCTE_Simmons_MITO_max_resp_rate: CCTE's HepG2 Seahorse XF Respirometric Screening Assay at Maximal Respiratory State [uncoupled], Simmons Lab (AID 2284002). Particulars: actives raise or lower the signal. In outline:
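Maximal (FCCP-uncoupled) respiration rate in HepG2, from Seahorse kinetic OCR over 72 min at 6 min cycles. Compounds at 125 nM–100 uM final, 7 points, three biological replicates; both directions fit relative to DMSO.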

Assay [5] in a line: CCTE_Simmons_MITO_inhib_resp_rate: CCTE's HepG2 Seahorse XF Respirometric Screening Assay at Inhibited Respiratory State [full ETC block], Simmons Lab (AID 2284006). Particulars: actives raise or lower the signal. In outline:
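HepG2 cells on Seahorse XF96; oxygen consumption measured after test compound, then FCCP, then rotenone/antimycin A injections over 72 min. Test chemicals at 7 concentrations, 125 nM–100 uM final. OCR fitted bidirectionally versus DMSO.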

Assay [6] is described as follows: CCTE_Harrill_HTTr_Viability_MCF7: CCTE's 6-hour Cell Viability Assessment for the High-Throughput Transcriptomics (HTTr) Platform, in MCF-7 cells cultured in DMEM + 10% fetal bovine serum, Harrill Lab (AID 2284010). In outline:
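Membrane integrity was scored by high-content imaging of propidium iodide dye exclusion after a 6 h exposure across an eight-point dilution series. Data were fitted bidirectionally relative to DMSO as negative control and baseline.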

Assay [7] can be described thus: CCTE_Harrill_HTTr_Viability_PRF_DMEM_24hr: (Pilot) CCTE's 24-hour Cell Viability Assessment for the High-Throughput Transcriptomics (HTTr) Platform, in MCF-7 cells cultured in phenol red-free DMEM + 10% charcoal-stripped fetal bovine serum, Harrill Lab (AID 2283980). Summed up: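 MCF-7 cells in phenol red-free DMEM with 10% charcoal-stripped FBS, eight-point dilution series, 24 h exposure. Membrane integrity by propidium iodide exclusion with high content imaging; bidirectional fit vs DMSO.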

Assay [8] in a line: CCTE_Harrill_HTTr_Apoptosis_DMEM_6hr: (Pilot) CCTE's 6-hour Apoptosis Assessment for the High-Throughput Transcriptomics (HTTr) Platform, in MCF-7 cells cultured in DMEM + 10% fetal bovine serum, Harrill Lab (AID 2283981). In outline:
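Caspase-3/7 activation read by high content imaging with CellEvent Caspase 3/7 Green in MCF-7 cells (DMEM + 10% FBS), 6 h after dosing; eight-point dilution series. Bidirectional fitting relative to DMSO baseline.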

The nature of assay [9]: CCTE_Harrill_HTTr_Apoptosis_DMEM_12hr: (Pilot) CCTE's 12-hour Apoptosis Assessment for the High-Throughput Transcriptomics (HTTr) Platform, in MCF-7 cells cultured in DMEM + 10% fetal bovine serum, Harrill Lab (AID 2283982). Summed up: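 MCF-7 cells in DMEM + 10% FBS, exposed 12 h to an eight-point dilution series; caspase-3/7 activation imaged with CellEvent Green. Bidirectional fit versus DMSO.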

The nature of assay [10]: CCTE_Harrill_HTTr_Apoptosis_DMEM_24hr: (Pilot) CCTE's 24-hour Apoptosis Assessment for the High-Throughput Transcriptomics (HTTr) Platform, in MCF-7 cells cultured in DMEM + 10% fetal bovine serum, Harrill Lab (AID 2283983). Summed up:
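MCF-7 cells in DMEM + 10% FBS, eight-point dilution series, 24 h exposure. Caspase-3/7 activation imaged by high-content imaging with CellEvent Caspase 3/7 Green. Bidirectional curve fitting against DMSO baseline.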

Assay [11] is described as follows: CCTE_Harrill_HTTr_Apoptosis_PRF_DMEM_6hr: (Pilot) CCTE's 6-hour Apoptosis Assessment for the High-Throughput Transcriptomics (HTTr) Platform, in MCF-7 cells cultured phenol red-free DMEM + 10% charcoal-stripped fetal bovine serum, Harrill Lab (AID 2283984). In outline:
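MCF-7 cells in phenol red-free DMEM + 10% charcoal-stripped FBS, eight-point dilution series, 6 h exposure. Caspase-3/7 activation imaged by high-content imaging with CellEvent Caspase 3/7 Green; bidirectional fit versus DMSO baseline.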

The nature of assay [12]: CCTE_Harrill_HTTr_Apoptosis_PRF_DMEM_12hr: (Pilot) CCTE's 12-hour Apoptosis Assessment for the High-Throughput Transcriptomics (HTTr) Platform, in MCF-7 cells cultured in phenol red-free DMEM + 10% charcoal-stripped fetal bovine serum, Harrill Lab (AID 2283985). Summed up: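 MCF-7 cells in phenol red-free DMEM with 10% charcoal-stripped FBS, eight-point dilution series, 12 h exposure. Caspase-3/7 activation imaged by high content imaging with CellEvent Green reagent; bidirectional fit vs DMSO.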

The nature of assay [13]: CCTE_Harrill_HTTr_Apoptosis_PRF_DMEM_24hr: (Pilot) CCTE's 24-hour Apoptosis Assessment for the High-Throughput Transcriptomics (HTTr) Platform, in MCF-7 cells cultured in phenol red-free DMEM + 10% charcoal-stripped fetal bovine serum, Harrill Lab (AID 2283986). Summed up:
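MCF-7 cells in phenol red-free DMEM with 10% charcoal-stripped FBS, exposed 24 h across an eight-point dilution series. Caspase-3/7 activation imaged with CellEvent Green by high content imaging; bidirectional fitting against DMSO.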

A short description of assay [14]: CCTE_Shafer_MEA_acute_spike_number: CCTE's Neural Acute Assay for Total Number of Spikes, Shafer Lab (AID 2284008).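 On AC50: curve fitted for decrease in spike count so AC50 reflects inhibitors.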 In outline:
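Total spike count from 40 min recordings before and during compound exposure (0.03-40 uM), given as per-well percent change. Cortical cultures from rat, DIV 13 or 15, 37 C; adaptive detection threshold 8x rms noise.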

Assay [15] in a line: CCTE_Shafer_MEA_acute_firing_rate_mean: CCTE's Neural Acute Assay for Mean Firing Rate, Shafer Lab (AID 2284009).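 Further: analyzed for loss of signal so actives lower firing rate relative to DMSO.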 Summed up: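 Read-out: well-mean spike rate (spikes/recording length/electrodes), % change from 40 min pre-dose baseline to 40 min with compound. Rat cortical cultures, DIV 13 or 15, 37 C; 0.03-40 uM; DMSO as negative control.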
For another assay, the system named is DIO1 (gene 1733). Kind of assay: CCTE_GLTED_hDIO1: CCTE's human Deiodinase 1 (DIO1) Inhibition Assay, Great Lakes Toxicology and Ecology Division (GLTED) Lab (AID 2283987; active means hit-call score of the fitted dose curve at least 0.9, where 1 is the maximum;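 further: isolated human DIO1 enzyme in a cell-free setup rather than cells; enzyme activity read as free iodide liberated from substrate via Sandell-Kolthoff colorimetry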). Summed up:
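Inhibition read as reduced iodide release: after 3 h of human DIO1 with chemical, free iodide is quantified colorimetrically (Sandell-Kolthoff cerium/arsenic reaction). Triplicate plates, DMSO baseline.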

For assay [16], the target named is Nucleoli Translocation, AR (gene 367) (UniProt P10275). The assay can be described thus: UPITT_HCI_U2OS_AR_TIF2_Nucleoli_Antagonist: University of Pittsburgh U2OS Androgen Receptor-Transcriptional Intermediary Factor 2 (AR-TIF2) Antagonism High Content Imaging Assay for Nucleoli Translocation (AID 2283997; active means hit-call score of the fitted dose curve at least 0.9, where 1 is the maximum). Summed up:
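U2OS cells expressing RFP-tagged human AR and GFP-tagged TIF2 were imaged by high-content fluorescence microscopy for red AR signal in the nucleolar region. Compounds were screened at 20 uM final (0.2% DMSO), with activity fitted relative to DHT as baseline.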

Assay [17] concerns the target Ratio of Nucleoli Translocation and Cytoplasm, AR (gene 367) (UniProt P10275). The assay can be described thus: UPITT_HCI_U2OS_AR_TIF2_Nucleoli_Cytoplasm_Ratio_Antagonist: University of Pittsburgh U2OS Androgen Receptor-Transcriptional Intermediary Factor 2 (AR-TIF2) Antagonism High Content Imaging Assay for Ratio of Nucleoli Translocation and Cytoplasm (AID 2283999; active means hit-call score of the fitted dose curve at least 0.9, where 1 is the maximum;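 further: antagonists lower the DHT-driven ratio of nucleolar to cytoplasmic red signal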). Summed up:
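U2OS cells expressing RFP-tagged human AR and GFP-tagged TIF2; compounds tested at 20 uM final (0.2% DMSO) in primary screen, 0.195–50 uM (0.5% DMSO) for concentration response. Readout: nucleolar-to-cytoplasmic red fluorescence ratio by high-content imaging, fitted relative to DHT.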

Assay [18] is described as follows: CCTE_Simmons_MITO_viability: CellTiter-Glo Viability Assessment for CCTE's HepG2 Seahorse XF Respirometric Screening Assay [post-hoc], Simmons Lab (AID 2284007; active means hit-call score of the fitted dose curve at least 0.9, where 1 is the maximum). Summed up: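 HepG2 cells from the Seahorse XF respirometry run were exposed 90 min to a 7-point series, 125 nM–100 uM final, DMSO vehicle; ATP content then read by luciferase luminescence. Three biological replicates, technical singles; loss of signal fitted versus DMSO.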

Assay [19] in a line: TOX21_TR_RXR_BLA_Antagonist_Followup_viability: Viability Assessment in the Tox21 Thyroid Hormone Receptor beta Retinoid X Receptor alpha (RXRa) Antagonism Beta-lactamase (BLA) Follow-Up Assay (AID 2283979; active means hit-call score of the fitted dose curve at least 0.9, where 1 is the maximum). In outline: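 RXRa-UAS-bla HEK293T cells seeded 2,500/well in phenol red-free DMEM with 2% charcoal-stripped FBS, attached 5 h, then exposed to compounds at 11 concentrations in triplicate for 16 h at 37C/5% CO2. Viability read by CellTiter-Glo ATP luminescence; bidirectional fit versus DMSO.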

Sequence of Ratio of Nucleoli Translocation and Cytoplasm, AR (gene 367) (P10275 whole entry, looked up): as above

One may read the AC50 as the midpoint of the concentration-response curve, whichever way the signal moves. Consider `C[C@]12C=CC3=C4CCC(=O)C=C4CC[C@H]3[C@@H]1CC[C@@H]2O`, for which the AC50 in assay [1] is 0.00188 µM (active); in assay [2] it was 0.00266 µM (active). For the same compound, the call in assay [3], in [4], in [5] and in assay [6] was inactive.
Regarding `CS(=O)(=O)NC(=O)c1cc(Oc2ccc(C(F)(F)F)cc2Cl)ccc1[N+](=O)[O-]`, the outcome in assay [7], in assay [8], in assay [9], in assay [10], in assay [11] and in assay [12] was inactive. Besides, the result in assay [13] and in assay [6] was inactive.
As to `ClC1=C(Cl)[C@]2(Cl)[C@H]3[C@H]([C@@H]4C=C[C@H]3C4)[C@@]1(Cl)C2(Cl)Cl`, the outcome in assay [14], in assay [15] and in [6] was inactive.
With `CN(C)[C@@H]1C(=O)C(C(N)=O)=C(O)[C@@]2(O)C(=O)C3=C(O)c4c(O)cccc4[C@@](C)(O)[C@H]3C[C@@H]12`, the AC50 in the assay on DIO1 (gene 1733) was 56.9 µM (active). Besides, in assay [6], the outcome was inactive.
In the case of `CO[C@@H]1[C@H](OC(=O)NC(=O)CCl)CC[C@]2(CO2)[C@H]1[C@@]1(C)O[C@@H]1CC=C(C)C`, in the assay on DIO1 (gene 1733), the AC50 was 17.8 µM (active). Besides, the call in assay [16], in assay [1], in assay [17], in [2] and in [6] was inactive.
`Nc1ccc(N=Nc2ccccc2)cc1`: the outcome in assay [3], in [4], in [5], in [18] and in [6] was inactive.
In the case of `C[N+](C)(C)CC1CO1` (centres undefined), the outcome in assay [1], in assay [17], in assay [2], in assay [14], in assay [15] and in [6] was inactive.
Regarding `CCCCCOC(=O)c1ccccc1C(=O)OCCCCC`, the AC50 in [14] and in [15] was 2.58 µM (active) throughout. For the same compound, in assay [6], the result was inactive.
`CCCCOC(=O)c1ccccc1C(=O)OCc1ccccc1`: the concentration at half-maximal activity (AC50) in assay [14] and in assay [15] was 3.11 µM (active) throughout. Besides, in assay [6], the outcome was inactive.
Take `O=Cc1ccco1`: the compound was classed as inactive in assay [14] and in assay [15].
Take `O=C(Nc1ccccc1)c1ccccc1I`: the compound was classed as inactive in [16], in assay [1], in [17], in assay [2] and in [6].
In the case of `ClC1=C(Cl)C2(Cl)C3C(Cl)C=CC3C1(Cl)C2(Cl)Cl` (centres undefined), the AC50 in assay [14] was 7.52 µM (active); in assay [15], 7.53 µM (active). Besides, the outcome in assay [6] was inactive.
In the case of `O=[N+]([O-])C(Br)(CO)CO`, the figures for the AC50 in [16], in [14] and in [15] were 31.8 µM (active), 33.6 µM (active) and 33.9 µM (active), respectively. For the same compound, the compound was called inactive in [1], in assay [17], in assay [2] and in assay [6].
On to `Nc1ccc([N+](=O)[O-])cc1`, for which the outcome in [16], in [2] and in assay [6] was inactive.
For `CN(C)c1ccc(C(=O)c2ccc(N(C)C)cc2)cc1`, the result in [19] and in assay [6] was inactive.
Turning to `Nc1ccc(Cl)cc1N`, the outcome in [16], in assay [1], in assay [17], in assay [2] and in assay [6] was inactive.
